Screening results from PubChem.
TIM10 inh: TIM10 yeast growth inhibition; S. cerevisiae TIM10 strain growth, BacTiter-Glo luminescence, 24 h; inhibition, % at 10 µM; 330,000 tested, 1.4% active;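 active = inhibition of 40% or more at the single tested concentration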;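 note: wild-type TIM10 isogenic control strain grown at permissive 25 °C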
tim23-1 inh: inhibits growth of tim23-1 mutant yeast. S. cerevisiae tim23-1 growth, BacTiter-Glo luminescence, 24 h. inhibition, % at 20 µM. 330,000 tested, 1.3% active;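 active = growth inhibition of the mutant yeast at or above 50%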;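 note: temperature-sensitive mutant grown at 25 °C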
SKKanGAS inh: inhibitors of SKKanGAS S. pyogenes growth in kanamycin (SK-promoter or general growth effect) | BacTiter-Glo, 6 h | inhibition, % at 7.5 µM | 300,000 tested, 1.3% active | AID 1662;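 active = mean replicate score, as percent of positive control median, at least 50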;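 note: strain carries kanamycin resistance gene driven by streptokinase promoter and grows in 40 µg/ml kanamycin; loss of luminescence reflects streptokinase promoter inhibition or plain growth inhibition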
NLRP3 yeast inh: NALP3 inhibition in yeast | inhibition, % at 10 µM | Yeast reconstituted NLRP3/ASC/caspase-1, beta-gal luminescence, 24 h | 330,000 tested, 0.39% active;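 active = inhibition of 50% or more; inactive = inhibition below 50%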
tim10-1 inh: tim10-1 yeast growth inhibition; S. cerevisiae tim10-1 ts strain growth, BacTiter-Glo, 24 h; inhibition, % at 20 µM; 330,000 tested, 2.2% active;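 active = inhibition of at least 40%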;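 note: mutant grown at 25 °C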
PfHsp90 set2: growth inhibition of yeast expressing Plasmodium Hsp90; inhibition, % at 9.4 µM; S. cerevisiae expressing PfHsp90, BacTiter-Glo ATP, 48 h; yeast lacking PDR1 and PDR3 efflux regulators; AID 504621; 310,000 tested, 0.32% active;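 active = every replicate shows inhibition above about 80%, whatever the replicate mean, limit read from the data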
Large screens that a line does not name were inactive. Hits are enriched below; roughly 4.6% of the tested compounds scored in any of these assays.

O=C(c1ccco1)N1CCN(C(=S)Nc2cccc([N+](=O)[O-])c2)CC1	none
Cc1c(CCOC(=O)C2C3CC4CC(C3)CC2C4)sc[n+]1CC(=O)c1ccc(Br)cc1 (configuration not stated)	SKKanGAS inh 49.9
CCc1ccc2[nH]c(O)c(N=Nc3nc(-c4ccccc4)cs3)c2c1	SKKanGAS inh 52.7
Cc1ccc(-n2c(Cl)c(Cl)nc(Cl)c2=O)cc1	PfHsp90 set2 104.7 (no result: TIM10 inh, tim23-1 inh, SKKanGAS inh, NLRP3 yeast inh, tim10-1 inh)
O=C(N/C(=C/c1cccc([N+](=O)[O-])c1)C(=O)N1CCOCC1)c1ccc(Br)cc1	none
COc1ccc(C(=O)NC(=S)N2CCNC(=O)C2)cc1Br	none
CCCN(CCC)S(=O)(=O)c1ccc(C(=O)Nc2cc3oc4ccccc4c3cc2OC)cc1	none
COc1ccc(/C=C/C(=O)O)cc1S(=O)(=O)NCc1cccnc1	none
COc1ccc(N(CC(=O)NCCC2=CCCCC2)S(=O)(=O)c2c(C)[nH]c(=O)[nH]c2=O)cc1	none
COc1ccc2ccc3c(c2c1)N=C[C@]1(O3)N(C)c2ccccc2C1(C)C	SKKanGAS inh 55.8
O=c1cc(N2CCCCC2)c(-c2ccccc2)nn1Cc1ccc(Cl)cc1Cl	SKKanGAS inh 105.0
Cc1nc2ccccn2c1C(=O)N/N=C/c1ccccc1	none
CCOC(=O)c1cnc(-n2nc(C)cc2C)nc1Nc1ccc(N(C)C)cc1	SKKanGAS inh 97
CCc1ccc(S(=O)(=O)/N=C2\C=C(Nc3ccc(C(=O)O)cc3)C(=O)c3ccccc32)cc1	SKKanGAS inh 96.4
N#C/C(=C(/O)COc1ccc(Cl)cc1)c1nc2ccccc2s1	SKKanGAS inh 90
COC(=O)c1ccc(N2CCN(C)CC2)c(NC(=O)c2cccs2)c1	none
Cc1cc2oc(=O)cc(CNc3ccccc3F)c2cc1O	SKKanGAS inh 50.6
CN1CCN(C2Cc3cc(F)ccc3Sc3ccc(Cl)cc32)CC1 (configuration not stated)	none
O=C(Nc1ccc(OC(F)(F)F)cc1)C1CCCN(S(=O)(=O)c2cnc[nH]2)C1 (configuration not stated)	SKKanGAS inh 99
O=C(NCCS(=O)(=O)N1CCN(c2cccc(Cl)c2)CC1)c1ccc2c(c1)OCO2	none (no result: PfHsp90 set2)
CCCn1c(C(CO)Nc2nc(-c3cccc(Br)c3)cs2)nc2ccccc21 (configuration not stated)	SKKanGAS inh 96
Cc1[nH]n(-c2ccccc2)c(=O)c1/C=N/NC(=O)c1ccccc1F	SKKanGAS inh 90
COc1cccc(-c2nc(NCC3CCCO3)c3ccccc3n2)c1O (configuration not stated)	none
CCOc1ccccc1C(=O)Nc1cccc2cccnc12	none
CC(C)(C)c1csc(NNC(=O)c2ccc(Br)cc2)n1	SKKanGAS inh 61.1
CCc1cc[n+](C2=C([O-])c3ccccc3C(=O)/C2=N\S(=O)(=O)c2cccs2)cc1	SKKanGAS inh 88.7
CCSc1n[nH]c2nc3c(c(=O)n12)C1(CCCC1)Cc1ccccc1-3	SKKanGAS inh 65.0
COC(=O)N/N=C/c1c(C)c(C(=O)c2ccc(F)cc2)n2ccccc12	none
CCOc1ccc(C(=O)Nc2nnc(C3=COCCO3)o2)cc1	SKKanGAS inh 72 (no result: PfHsp90 set2)
CCOC(=O)Cc1cc(=O)n2[nH]cc(-c3cccc(Br)c3)c2n1	SKKanGAS inh 71.2
O=C(C[n+]1ccc2ccccc2c1)c1ccc(NC(=O)c2ccccc2)cc1	none
CCOC(=O)c1c(C)[nH]c(C(=O)C(C)OC(=O)c2cccc(OCc3c(C)noc3C)c2)c1C (configuration not stated)	SKKanGAS inh 50.1
Cc1nn(-c2nc3ccccc3[nH]2)c(N)c1-c1ccc(Cl)cc1	SKKanGAS inh 68
CCOc1ccccc1NCc1cc(=O)oc2cc(C)c(O)cc12	none
N=C(N)c1ccc(OCCCCCOc2ccc(C(=N)N)cc2)cc1	SKKanGAS inh 108.0
Cc1ccc(CSCc2nc3ccccc3[nH]2)cc1	none (no result: TIM10 inh, tim23-1 inh, NLRP3 yeast inh, tim10-1 inh)
O=[N+]([O-])c1ccc(O)c(C2CCCCC2)c1	PfHsp90 set2 108.0 (no result: TIM10 inh, tim23-1 inh, SKKanGAS inh, NLRP3 yeast inh, tim10-1 inh)
Oc1ccc(Br)cc1-c1cc(-c2ccccc2F)[nH]n1	none
CCC1(C)Cc2ccccc2-c2c1c(=O)n(Cc1ccccc1)c1nnnn21 (configuration not stated)	SKKanGAS inh 68.6
O=C(/C=C/c1ccccc1)c1ccc(NC2=NCCCS2)cc1	none (no result: TIM10 inh, tim23-1 inh, SKKanGAS inh, NLRP3 yeast inh, tim10-1 inh)
